aSyn rescue = rescues yeast growth from alpha-synuclein toxicity; Yeast expressing alpha-synuclein, growth rescue, BacTiter-Glo, 24 h; Potency, µM (top dose mostly 46.1 µM), for inactives: at the top dose growth rescue (activation), actives largely listed as activators; actives 0.14% (n = 370,000); AID 652106; note: % of control where 0% means no effect; nearly all actives have a fitted effect of over 65% in size
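Readout is rescue of growth in alpha-synuclein-expressing yeast, so inhibitors of toxicity appear as activators. Growth after 24 hr at 30 deg C in galactose medium is quantified by luminescence.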
TDP43 rescue = TDP-43 toxicity inhibition in yeast; TDP-43 expressing yeast growth rescue, BacTiter-Glo, 24 h; actives 1.8% (n = 410,000); Potency, µM (doses to about 46.1 µM), without a hit: at the top dose growth rescue (activation), hits mostly activators; AID 652104; note: % of control where 0% means no effect; nearly all actives have a fitted effect of over 50% in size
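Luminescence from BacTiter-Glo reports growth of TDP-43-expressing yeast after 24 hr at 30 deg C with compound. Cells were raffinose-pregrown to mid-log, then seeded in galactose medium at OD600=0.02.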
Abeta yeast res = compounds reversing amyloid beta toxicity in yeast; yeast expressing A-beta42, growth rescue, OD600, 48 h; response scale: 0% DMSO, 100% iron-clioquinol control; Potency, µM (titrated, usually from 46.1 µM), usual class: activators; actives 0.063% (n = 410,000); AID 1347071; note: nearly all actives have a fitted effect of over 55% in size
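Yeast growth medium received pinned compounds, then yeast cells expressing toxic A-beta were added; plates incubated at 30 C for 48 hr. Growth read as absorbance at 600 nm, normalized to DMSO and equimolar FeCl3 plus clioquinol controls.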
Mito fusion act = mitochondrial division inhibition or fusion activation; S. cerevisiae fusion-defective mutant growth rescue, CellTiterGlo 48 h; Potency, µM (titrated, usually from 46.1 µM), for the others: at the highest dose growth rescue (activation), hits mostly activators; actives 0.23% (n = 320,000); note: % of control where 0% means no effect; nearly all actives have a fitted effect of over 45% in size
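Luminescent cell viability in 1536-well qHTS format served as the measure of rescued growth in ts fusion-mutant S. cerevisiae cultured on non-fermentable YPEG for 48 hours at 37C.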
FUS yeast rescue = suppressors of FUS proteinopathy in yeast; actives 0.24% (n = 390,000); Potency, µM (highest dose often 76.6 µM), actives largely listed as activators; S. cerevisiae FUS-expressing, growth rescue, OD600, 24 h;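 note: plate controls were DMSO vehicle for no effect and reference control for full effect; nearly all actives have a fitted effect of over 55% in size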
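FUS-expressing yeast, raffinose-pregrown, induced in 2% galactose minimal medium at OD 0.005; compounds in a dilution series, 24hr at 30C. Growth restoration read as absorbance at 600 nm. CP55940 positive control, DMSO negative.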
* hit, by the source's call; i = inactive; u = inconclusive; x = no result given; ! = a repeat was not active; [ ] = dose if it differs, or a comment. A selection: hits, their analogues and other compounds. The true share with any hit is near 2.2%. Calls come from the whole dose curve; as a rule, active = well fitted curve in the direction sought with a large enough effect; inconclusive = small, poorly fitted or top-dose-only effect, or another doubt; inactive = no such curve, though single readings can be large; an effect the other way counts as inactive or inconclusive. Potency is the fitted concentration of half-maximal effect.

SMILES | aSyn rescue | TDP43 rescue | Abeta yeast res | Mito fusion act | FUS yeast rescue
CC(C)CC(=O)Nc1ncc([N+](=O)[O-])s1 | u | 5% | i | -7% | i
O=C(Nc1c2c(nn1-c1ccc(Cl)cc1)CS(=O)(=O)C2)c1cccc(F)c1 | -4% | 7% | i | x | i
O=S(=O)(Nc1ccc(Br)cn1)c1ccc(Cl)s1 | 5% | 11µM* | i | 6% | i
C#CCOCCOCCOCCNc1nc(N2CCN(C(=O)CCCCCCCCCCNC(=O)[C@H](CO)n3cc(CCCSC)nn3)CC2)nc(N2CCN(C(=O)CCCCCCCCCCNC(=O)[C@H](CCCN=C(N)N)n3cc(C[C@@H](C)CC)nn3)CC2)n1 | -32% | -8% | i | -4% | 8.9µM*
COc1ccccc1NC(=O)Cn1c(SCC(=O)N(C)c2ccccc2)nc2ccccc21 | x | 0% | i | x | i
Cc1cccc(CCNC(=O)c2cc3c(=O)[nH]c4ccc(C)cc4c3s2)c1 | x | 20% | i | x | i
O=Cc1c(-c2ccc(F)cc2)nc2ccccn12 | -12% | -12% | i | 6% | i
CCOc1ccc(NCc2cccn2-c2nnc(N3CCC(C(=O)NCc4ccccc4Cl)CC3)s2)cc1 | x | 12% | i | x | i
Cc1ccc(Cl)cc1N1CCN(C(=O)c2cnc(N3CCOCC3)c3ccccc23)CC1 | x | 22µM* | i | x | 16µM*
CC(C)CCN1C(=O)c2ccc(C(=O)OCC(=O)N(CC(C)C)C3CCS(=O)(=O)C3)cc2C1=O (configuration not stated) | -4% | -12% | i | x | 32µM*
O=C(Nc1nnc(-c2cccs2)o1)c1cc(-c2ccccc2)nc2ccccc12 | u | -27% | u | 13µM* | i
COc1cccc(N2CCN(C(=O)c3cc4cc(Cl)ccc4[nH]3)CC2)c1 | u | 13µM* | i | -30% | i
C=CCn1c(NC(=O)c2ccc(Br)o2)c(S(=O)(=O)c2ccccc2)c2nc3ccccc3nc21 | -3% | -4% | i | 11µM* | i
O=C(NC(=S)N1CCN(c2ccc(Cl)cc2[N+](=O)[O-])CC1)c1ccco1 | -1% | 13µM* | i | 24% | i
CCOc1ccc(CCNC(=O)c2ccc3c(c2)nc2n3CCOC2)cc1OCC | x | 10% | i | x | i
COc1ccccc1N1CCN(C(=O)c2cc3c(s2)CCCCC3)CC1 | 2% | 22µM* | i | 10% | i
CCC(CC)C(=O)Nc1cc([N+](=O)[O-])ccc1Cl | 3% | u | i | -6% | x
CCc1cc(C(=O)N2CCN(c3ccccc3OC)CC2)sc1C | 3% | 13µM* | i | 15% | i
CN(CC(=O)Nc1ccc(Br)cc1)S(=O)(=O)c1cccc2nsnc12 | x | 22µM* | i | x | i
Nc1c(Br)cc(/C=C/c2ccnc3ccccc23)cc1Br | -12% | x | x | x | x
N[C@H]1CC[C@@H]2SC[C@@H](C(=O)O)N2C1=O | x | x | x | x | i
COC(=O)c1cc2sc(C)cc2n1Cc1nc(-c2cccc(Br)c2)oc1C | x | 14% | i | x | i
CCN(CC)C(=O)C1CCCc2c1[nH]c1ccc(Cl)cc21 (configuration not stated) | -7% | 14µM* | i | 15% | i
Cc1nc(-c2ccc(S(=O)(=O)Nc3ccc(Cl)c(C(F)(F)F)c3)cc2)co1 | 2% | u | i | x | i
CN(C)c1ccc(C(=O)c2ccccc2)cc1 | -10% | 13µM* | i | 0% | i
SMILES | aSyn rescue | TDP43 rescue | Abeta yeast res | Mito fusion act | FUS yeast rescue
CCOC(=O)C1CCCN(S(=O)(=O)c2cc(-c3cc(C)no3)ccc2C)C1 (configuration not stated) | x | 35µM* | i | x | u
CCOc1ccc(N=Nc2ccc(O)c3ncccc23)cc1 | 13µM* | u | u | 15% | i
O=C(NCc1ccccc1Cl)c1ccccc1NC(=O)c1nsc2ccccc12 | x | -5% | i | x | i
Cc1oc2c(c1C(=O)Nc1ccc(C(=O)O)cc1)CCCC2 | 17% | 13µM* | i | 2% | i
O=C(c1ccc2ccccc2n1)N1CCN(S(=O)(=O)c2ccc(Cl)cc2)CC1 | 13% | 25µM* | i | x | i
Cc1cc(C)c2ccc(/C=N/O)nc2c1O | 13µM* | 21% | u | -1% | i
CC1=C(C(=O)NCc2cccc(Br)c2)C2(CCCCC2)OC1=O | x | 18µM* | i | x | i

Source: PubChem BioAssay
